Results reported in PubChem BioAssay (NCI).
About 83,000 compounds went through this panel and 20% of them were active in at least one assay; those are over-represented in the sample as a whole.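 Activity criterion: percent growth below 10, measured after cells in 96-well plates were exposed to a single compound concentration for 48 hours.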 Values without a mark were called inactive. Activity calls are given as the source filed them.

Each compound was assayed on HL-60(TB) leukemia (assay: NCI-60 one-dose screen, 48 h (100 = growth as untreated, 0 = no growth, -100 = all killed)). Details: 10 µM unless noted.

Row | SMILES | growth
1 | CCCCOC(=O)c1cccc([N+](=O)[O-])c1 | 142%
2 | O=C(Nc1ccc(-n2ccc3c(NC(=O)c4ccccc4)ncnc32)cc1)c1ccc(Cl)c(C(F)(F)F)c1 | 34.6%
3 | Cl.[Pt].[c-]1ccccc1-c1ccccn1.c1ccc(P(c2ccccc2)C([PH+](c2ccccc2)c2ccccc2)[PH+](c2ccccc2)c2ccccc2)cc1 | 7.19% (active)
4 | COc1cc(/C=C/C(=O)N2CCN(C(=O)/C=C/c3ccccc3)CC2)cc(OC)c1OC | 101%
5 | C/C(Cc1ccccc1)=N\O | 13.8%
6 | CCN(CC)CCNc1ccc(CO)c2oc3cc(Cl)ccc3c(=O)c12 | 111%
7 | C[N+]1=C(/C=C\C=C\c2ccccc2)C(C)(C)c2ccccc21 | -22.2% (active)
8 | Cc1cc2c(c(C)c1Cl)C(=O)/C(=C/c1cccc([N+](=O)[O-])c1)O2 | 98.8%
9 | O=c1oc2c(cnc3ccccc32)cc1-c1cccc(Cl)c1 | 102%
10 | Cc1nc2sc(C(=O)Nc3ccccn3)c(N)c2cc1C(C)O (configuration not stated) | 34.1%
11 | COc1ccc(C2=NN(c3ccc(S(N)(=O)=O)cc3)C(c3ccc(Cl)cc3)C2)c(O)c1 (configuration not stated) | 29.9%
12 | CN1CCCN(C(c2ccccc2)c2ccc(Cl)cc2)CC1 (configuration not stated) | 93.5%
13 | Oc1ccc2ccccc2c1CN1CCOCC1 | 105%
14 | C[C@]12CCc3nc(Nc4ccc(O)cc4)sc3C1=CC[C@@H]1[C@@H]2CC[C@]2(C)/C(=N/NC(N)=S)CC[C@@H]12 | -4.61% (active)
15 | COc1ccc(C(c2cc(OC)c(OC)c(OC)c2)n2cncn2)cc1O (configuration not stated) | -32.5% (active)
16 | N[C@H](C(=O)O)[C@@H]1CC(Cl)=NO1 | 34.9% [20 µM]
17 | Cc1c2c(cc[n+]1Cc1ccccc1)c1ccc(OCc3ccccc3)cc1n2Cc1ccccc1 | -54.1% (active)
18 | O=C(Cn1c[n+](CC(=O)c2ccc(-c3ccccc3)cc2)c2ccccc21)Nc1cccc2cccnc12 | -37.2% (active)
19 | N#Cc1ccccc1-c1ccc(CN2C(=O)S/C(=C\c3ccc(Br)cc3)C2=O)cc1 | 96.2%

Row | SMILES | growth
20 | O=C(C[n+]1cccc2ccccc21)c1ccc(O)c(O)c1 | -20% (active)
21 | CCCCCCCCCC(=O)Oc1ccc(/C(=C(/C)Cc2cccc(OC)c2)c2ccc(OCCN(C)C)cc2)cc1 | 112%
22 | COc1ccccc1S(=O)(=O)Nc1ccc2c3c(cc(-c4ccoc4)nc13)C(=O)N2C | 8.91% (active)
23 | COC(=O)[C@]12CC[C@@H](C)[C@H](C)[C@@H]1C1=CC[C@@H]3[C@@]4(C)C[C@@H](O)[C@H](O)[C@@](C)(CO)C4=CC[C@@]3(C)[C@]1(C)CC2 | -28% (active)
24 | O=C(O)c1ccc(N=CC(=O)c2ccc(-c3ccccc3)cc2)cc1 | 77.4%
25 | CCCCn1c(NC(C)=O)c(S(=O)(=O)c2ccccc2)c2nc3ccccc3nc21 | 88.5%
26 | O=C(Cn1c2ccccc2c2ccncc21)N/N=C\c1ccc2ccccc2c1 | 40.5%
27 | C#CCOc1ccc2ncnc(N3CCC(NC(=O)CCl)CC3)c2c1 | 68.8% [8.25 µM]
28 | Nc1n[nH]c2ccc([C@@H]3Nc4ccc5[nH]ncc5c4[C@H]4C5C=CC(C5)[C@@H]34)cc12 (some centres not stated) | -24.9% (active)
29 | O=C1NC(=O)C(=Cc2cc(-c3ccc(Cl)cc3)n(-c3ccccc3)n2)C(=O)N1 | 89.5%
30 | c1ccc(-c2nnc(Nc3nnc(-c4ccccc4)s3)s2)cc1 | 103%
31 | N#C/C(=C\C=C\c1ccc(-c2cc(Cl)ccc2Cl)o1)c1nc2ccccc2s1 | 97.7%
32 | O=C1c2cccc3cccc(c23)C(=O)N1CCCCN1CCN(CCCCOc2ccc(-c3nc4ccc(N5CCOCC5)cc4[nH]3)cc2)CC1 | 92.6%
33 | COc1ccc(/C=N/C2=C(C#N)C(c3ccc(N(C)C)cc3)c3ccc4ccccc4c3O2)cc1 (configuration not stated) | 19.6%
34 | CC1(CO)CCCC1NCCNC1CCCC1(C)CO (configuration not stated) | 95.2%
35 | Cc1cc[c-]cc1.Fc1c[c-]c(-c2ccccn2)c(F)c1.[Pt+2].c1ccc(P(C[PH+](c2ccccc2)c2ccccc2)c2ccccc2)cc1 | -25.7% (active)
36 | COC(=O)c1ccc(NC(=O)c2ccc(-c3cccc([N+](=O)[O-])c3)o2)cc1 | 101%
37 | COc1ccc(Oc2ccc(/C=C/C(=O)c3cc4ccccc4oc3=O)cc2)cc1 | 31.1%
